PI5P4Ka inh: qHTS for Inhibitors of phosphatidylinositol 5-phosphate 4-kinase (PI5P4K) | max response, % | Phosphatidylinositol 5-phosphate 4-kinase type-2 alpha (Homo sapiens), P48426 | hit rate 1.2% among 330,000 | PI5P4Kalpha enzyme, ADP-Glo luminescence, 60 min; stronger effect = lower value; active means max response of -50% or lower; inconclusive means between -30% and -50%; inactive means -30% or higher; further: value at the top dose of about 77 µM; on the % scale 0 is the no-effect control and ±100 the full control effect
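qHTS, 1536-well: enzyme/substrate mix, compound by pin tool, 5 microM ATP final; RT 60 min; ADP-Glo reagents 1 (45 min) then 2 (30 min); luminescence.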
KAT2A inh: qHTS Assay for Inhibitors of GCN5L2. GCN5L2 HAT assay, ThioGlo1 CoA-SH fluorescence. AID 504327, 2011. hit rate 0.21% among 390,000. Potency, µM (doses to about 58.9 µM), without a hit: at the top dose activity change, negative = inhibition, hits mostly inhibitors. Histone acetyltransferase KAT2A (Homo sapiens), Q92830; further: potency means the concentration at half of the fitted maximal effect; on the % scale 0 is the no-effect control and ±100 the full control effect
Target sequence (Q92830 whole entry, looked up): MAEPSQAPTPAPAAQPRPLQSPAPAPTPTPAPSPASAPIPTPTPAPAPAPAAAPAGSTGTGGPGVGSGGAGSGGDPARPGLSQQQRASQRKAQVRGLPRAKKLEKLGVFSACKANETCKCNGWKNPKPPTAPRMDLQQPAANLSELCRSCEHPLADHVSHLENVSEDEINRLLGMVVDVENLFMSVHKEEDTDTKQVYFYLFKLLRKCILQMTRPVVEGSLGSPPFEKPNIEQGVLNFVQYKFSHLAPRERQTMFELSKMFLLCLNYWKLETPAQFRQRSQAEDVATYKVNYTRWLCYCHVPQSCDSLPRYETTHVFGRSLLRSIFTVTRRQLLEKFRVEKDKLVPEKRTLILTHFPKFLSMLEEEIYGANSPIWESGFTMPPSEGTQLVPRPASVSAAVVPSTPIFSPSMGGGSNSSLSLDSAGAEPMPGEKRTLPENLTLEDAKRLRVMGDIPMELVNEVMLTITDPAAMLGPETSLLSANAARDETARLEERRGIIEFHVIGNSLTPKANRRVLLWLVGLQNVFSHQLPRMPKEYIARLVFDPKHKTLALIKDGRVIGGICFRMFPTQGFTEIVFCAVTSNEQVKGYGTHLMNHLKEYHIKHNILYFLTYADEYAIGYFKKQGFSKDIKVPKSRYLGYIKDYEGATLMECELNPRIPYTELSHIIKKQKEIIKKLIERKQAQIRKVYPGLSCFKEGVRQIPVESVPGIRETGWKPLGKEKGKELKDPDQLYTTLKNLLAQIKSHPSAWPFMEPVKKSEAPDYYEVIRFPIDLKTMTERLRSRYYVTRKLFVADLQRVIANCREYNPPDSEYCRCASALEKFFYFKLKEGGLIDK
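ThioGlo1-coupled HAT assay: 20nM GCN5L2, 70uM acetyl-CoA, 75uM H3(1-25) peptide, pH 7.5. Fluorescence read at 340/540nm at start and after 20 min at room temperature.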
HP1b chromo inh: HTS for Inhibitors of HP1-beta Chromodomain Interactions with Methylated Histone Tails | Chromobox protein homolog 1 (Homo sapiens), P83916 | AlphaScreen HP1-beta / biotin-H3K9me3 peptide binding | Potency, µM (titrated, usually from 114 µM), for the others: top-dose activity change, negative = inhibition, usual class: inhibitors | hit rate 0.56% among 390,000 | AID 540317, 2011; further: potency means the concentration at half of the fitted maximal effect; nearly all actives have a fitted effect of over 70% in size
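HP1-beta protein (50 nM final) preincubated 30 min at room temperature with biotinylated H3(1-18)K9me3 peptide (50 nM) in PBS pH 7.4, 0.01% Tween-20, then compound added for 30 min. AlphaScreen streptavidin donor/nickel chelate acceptor beads (10 ug/mL final), 30 min dark, luminescence read.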
PLK1 PBD block: qHTS for Inhibitors of PLK1-PDB (polo-like kinase 1 - polo-box domain): Primary Screen | AID 720504, 2013 | Potency, µM, for inactives: max response, negative = inhibition, actives largely listed as inhibitors | Plk1 PBD binding of FITC phosphopeptide, fluorescence polarization | Serine/threonine-protein kinase PLK1 (Homo sapiens), P53350 | hit rate 2.8% among 360,000; further: potency means the concentration at half of the fitted maximal effect; series mostly up to about 57 µM; on the % scale 0 is the no-effect control and ±100 the full control effect; nearly all actives have a fitted effect of over 65% in size
BAZ2B inh: qHTS Assay for Inhibitors of BAZ2B | Bromodomain adjacent to zinc finger domain protein 2B (Homo sapiens), Q9UIF8 | AlphaScreen BAZ2B-H3K14Ac peptide displacement | Potency, µM (series often up to 114 µM), for the others: at the highest dose activity change, negative = inhibition, usual class: inhibitors | hit rate 4.4% among 360,000; further: potency means the concentration at half of the fitted maximal effect; on the % scale 0 is the no-effect control and ±100 the full control effect; nearly all actives have a fitted effect of over 60% in size
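In this displacement format the biotinylated H3(5-23) peptide acetylated at Lys14 serves as ligand at 50 nM, with BAZ2B at 50 nM in PBS pH 7.4 containing 0.01% Tween-20. Donor and acceptor beads are 10 ug/mL final.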
JMJD2A Tudor inh: qHTS Assay for Inhibitors of JMJD2A-Tudor Domain | Lysine-specific demethylase 4A (Homo sapiens), O75164 | hit rate 4.4% among 390,000 | Potency, µM (top dose mostly 114 µM), for the others: at the top dose activity change, negative = inhibition, most hits filed as inhibitors | AID 504339, 2011 | AlphaScreen JMJD2A-Tudor / H3K4me3 peptide binding; further: potency means the concentration at half of the fitted maximal effect; on the % scale 0 is the no-effect control and ±100 the full control effect; nearly all actives have a fitted effect of over 50% in size
JMJD2E inh-1: Inhibitors of Human Jumonji Domain Containing 2E (JMJD2E): 8HQs - Round 1; shares compounds with BAZ2B inh; JMJD2E demethylase, FDH-coupled NADH fluorescence; Potency, µM (top dose mostly 57 µM), for inactives: at the top dose activity, negative = inhibition, most hits filed as inhibitors; hit rate 89% among 130
JMJD2E inh-2: Confirmation qHTS Assay for Inhibitors of Human Jumonji Domain Containing 2E (JMJD2E). Potency, µM (titrated, usually from 56.8 µM), for the others: at the highest dose activity change, negative = inhibition, actives largely listed as inhibitors. Recombinant JMJD2E, FDH-coupled NADH fluorescence (FDH is formaldehyde dehydrogenase). shares compounds with JMJD2A Tudor inh. AID 2677, 2010. hit rate 93% among 140
FDH counter: Counterscreen for JMJD2E Inhibitors: qHTS Assay for Inhibitors of Formaldehyde Dehydrogenase (FDH); shares compounds with JMJD2A Tudor inh; AID 2680, 2010; hit rate 10% among 140; FDH enzyme assay, NADH fluorescence kinetic; Potency, µM (titrated, usually from 56.7 µM), without a hit: at the highest dose activity, negative = inhibition, actives largely listed as inhibitors
JMJD2E MALDI inh: MALDI-TOF-MS Assay for Inhibitors of Human Jumonji Domain Containing 2E (JMJD2E) | shares compounds with JMJD2A Tudor inh | recombinant JMJD2E demethylation, MALDI-TOF-MS | Potency, µM, usual class: inhibitors | hit rate 90% among 45 | AID 2688, 2010;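 active means compounds whose IC50 for blocking JMJD2E demethylation is below 100 µM; inconclusive means dose dependent effect but IC50 above 100 µM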
* hit, by the source's call; ? = inconclusive; · = not tested or not shown; [ ] = remark or other dose. This is a sample that favours compounds with a hit; in the whole collection about 7% have one here. Unless noted, the call rests on the fitted dose curve; in most records, active means well fitted curve in the direction sought with a large enough effect; inconclusive means small, poorly fitted or top-dose-only effect, or another doubt; inactive means no such curve, though single readings can be large; an effect the other way counts as inactive or inconclusive.

SMILES	PI5P4Ka inh	KAT2A inh	HP1b chromo inh	PLK1 PBD block	BAZ2B inh	JMJD2A Tudor inh	JMJD2E inh-1	JMJD2E inh-2	FDH counter	JMJD2E MALDI inh
CC(=O)c1ccc(N2CCN(c3nc4c(S(=O)(=O)c5ccc(C)c(C)c5)nnn4c4ccc(Cl)cc34)CC2)cc1	·	-2.1%	14.9%	·	1.1%	-9.5%	·	·	·	·
CC1=C(C(=O)N2CCCCCC2)CC(CC(=O)NCCCCc2ccccc2)C(=O)N1CCC1=CCCCC1 (centres undefined)	-3.9	·	·	-3.5%	·	·	·	·	·	·
Oc1cc(-c2ccc(N3CCCCC3)nc2)cc2cccnc12	·	-0.3%	58.3%	·	8.6%	-27.8%	25.7µM*	31.6µM*	-72.7%	·
CN(C)c1cnc2c(O)cccc2c1	·	·	·	·	·	·	20.4µM*	18.2µM*	-27.3%	·
CN(C)CCCNC(=O)c1ccc(-c2cc(O)c3ncccc3c2)cc1	·	-3.6%	-33.1%	·	7.08µM*	20µM*	32.4µM*	15.8µM*	0.0%	·
Oc1cc(-c2ccncc2)cc2cccnc12	·	-10.4%	47.2%	·	2.82µM*	44.7µM*	32.4µM*	15.8µM*	-27.3%	23.2*
Cc1cnc2c(O)cccc2c1	·	·	·	·	·	·	?	?	0.0%	·
Oc1cc(Nc2cccnc2)cc2cccnc12	·	-7.0%	44.0%	·	7.94µM*	44.7µM*	31.6µM*	31.6µM*	-18.2%	30*
COc1ccc(Nc2cc(O)c3ncccc3c2)cc1	·	-11.6%	·	·	28.2µM*	·	11.5µM*	9.13µM*	-36.4%	21.6*
C/C(=N/NC(=O)c1ccc(C)nc1)c1ccc2c(c1)CCCC2	0.1	-1.0%	9.4%	-1.5%	-11.9%	-4.7%	·	·	·	·
CN1CCN(C(=O)c2ccc(CNS(=O)(=O)c3ccc(F)c(Cl)c3)cc2)CC1	-3.3	-0.3%	32.2%	-10.7%	14.3%	-1.4%	·	·	·	·
Cc1cc(C)c2nc(NC(=O)c3ccc(S(=O)(=O)N4CCC(C)CC4)cc3)sc2c1	·	-10.7%	24.0%[57 µM]	·	1.5%	-0.3%	·	·	·	·
Cc1cccc(C)c1-n1nnnc1C(c1ccccc1OC(F)(F)F)N1CCN(C/C=C/c2ccccc2)CC1 (centres undefined)	-7.0	·	·	2.7%	·	·	·	·	·	·
OCCn1c(SCCOc2ccccc2F)nc2ccccc21	13.5	0.3%	66.3%	-12.5%	3.8%	-11.6%	·	·	·	·
CN(C)c1ccc(-c2cc(O)c3ncccc3c2)cc1	·	-0.2%	27.7%	·	1.4%	?	16.2µM*	16.2µM*	-9.1%	·
Oc1ccc(CNc2ccc(F)cc2Cl)c2cccnc12	·	·	·	·	·	56.2µM*	5.76µM*	1.12µM*	-18.2%	16.1*
COc1ccc(-c2cc(C)no2)cc1S(=O)(=O)NCc1ccco1	·	38.7%	19.0%	·	-18.7%	-18.2%	·	·	·	·
COc1ccc(NC(=O)Nc2c(O)ccc3ccccc23)cc1	-3.4	·	?	?	·	?	·	·	·	·
Oc1ccc(CNCc2ccccc2F)c2cccnc12	·	·	·	·	·	25.1µM*	6.46µM*	?	-18.2%	21.2*
CC(=O)NC(c1ccc(F)c(F)c1)c1nc(-c2ccncc2)cs1 (centres undefined)	3.8	·	·	-15.2%	·	·	·	·	·	·
Cc1cc2c(s1)c1cnn(Cc3cccc4cccnc34)c(=O)c1n2C	·	·	·	·	·	-24.0%	·	·	·	·
OCc1cn(Cc2ccc(O)c3ncccc23)cn1	·	-3.4%	·	·	1µM*	·	11.2µM*	11.2µM*	-9.1%	·
CCNc1nc(N2CCOCC2)nc(N(c2ccccc2)c2ccccc2)n1	-2.1	-8.1%	37.4%	-6.8%	2.7%	-23.7%	·	·	·	·
COc1cc(C)c(S(=O)(=O)N2CCCC2)cc1C	-4.3	-12.8%	50.2%	-2.8%	-0.7%	16.6%	·	·	·	·
Oc1ccc(CNc2cccc(F)c2)c2cccnc12	·	·	·	·	·	56.2µM*	1.12µM*	1.12µM*	-9.1%	14.5*
SMILES	PI5P4Ka inh	KAT2A inh	HP1b chromo inh	PLK1 PBD block	BAZ2B inh	JMJD2A Tudor inh	JMJD2E inh-1	JMJD2E inh-2	FDH counter	JMJD2E MALDI inh
O=C(O)c1cc(Br)c(O)c2ncccc12	·	·	·	·	·	·	0.0073µM*	?	-18.2%	·
O=C(N/N=C/c1c[nH]c2ccccc12)c1ccc(Br)cc1	?	-12.2%	13.1%	-10.1%	-10.3%	-31.0%	·	·	·	·
Oc1cc(NCCc2cccnc2)cc2cccnc12	·	-10.0%	53.6%	·	5.62µM*	39.8µM*	32.4µM*	31.6µM*	-27.3%	?
COc1cc2c(cc1OC)CN(CC(=O)Nc1ccc(C)cc1)CC2	·	-6.4%	26.4%	-1.0%	-36.1%	-17.2%	·	·	·	·
Oc1ccc(CNc2ccccc2Br)c2cccnc12	·	·	·	·	·	50.1µM*	3.55µM*	3.55µM*	-9.1%	24.1*
Oc1cccc2cc(C3CC3)cnc12	·	·	·	·	·	·	20.4µM*	20.4µM*	-18.2%	·
C=CCS(=O)(=O)N1CCCC(Cc2ccccc2C)(C(=O)OCC)C1 (centres undefined)	5.4	-6.5%	32.1%	-8.6%	-35.5%	-10.0%	·	·	·	·
Oc1cc(Nc2ccncc2)cc2cccnc12	·	-2.0%	40.6%	·	3.98µM*	20µM*	25.1µM*	25.1µM*	-9.1%	20*
COCCNC(=O)Cn1ncc2c(C)n(Cc3ccc(C)cc3)c(C)c2c1=O	·	-5.2%	-2.0%	·	-9.8%	-25.2%	·	·	·	·
Oc1ccc(CCc2c(F)cccc2F)c2cccnc12	·	·	·	·	·	-18.4%	8.13µM*	12.9µM*	0.0%	39.4*

Compound activity: PubChem BioAssay, National Center for Advancing Translational Sciences (NCATS)
